Test [1] is described as follows: inhibitors of E-selectin induction by TNFa, primary screen, imaging, HUVEC, immunofluorescence, MLSMR starter and 10KST1 sets (AID 487;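 active means visually confirmed hit in the image check and inhibition above 20%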;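 on inhibition: signal is fraction of cell area covered by stained E-selectin grains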;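 on nuclei count: 100% = median nuclei count of all wells on the same plate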). The following applies: HUVEC TNFalpha-induced E-selectin immunofluorescence imaging, at 2 µM; inhibition: stronger effect = higher value; nuclei count: measured here: cell number, toxicity.
Test [2] is described as follows: DUSP6 inhibitors restoring Erk phosphorylation by chemical complementation, primary imaging in DUSP6-transfected HeLa (AID 609;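 active means compounds giving at least 50% inhibition in the cell-based MKP-3 phosphatase rescue imaging test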;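 on inhibition: phospho-Erk level distribution per well compared with pooled transfected vehicle control wells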). The following applies: HeLa MKP-3 transfected, phospho-Erk imaging KS statistic, at 10 µM, cells stimulated with TPA for 15 min.
Test [3] concerns the target Dual specificity protein phosphatase 6 (Homo sapiens) (UniProt Q16828). Described as above. Particulars: HeLa MKP-3 transfected, phospho-Erk imaging KS statistic; at 10 µM; stronger effect = higher value; cells stimulated with TPA for 15 min.
The target of test [4] is Voltage-gated potassium channel subunit beta-2 (Rattus norvegicus) (UniProt P62483). The test is described as follows: KvBeta enzyme negative modulators, primary screen, biochemical, NADPH fluorescence (AID 622;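 active means fluorescence slope higher than the sample average by over 3 SD, cut at about -0.22 in these data, passing the limit was not always enough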;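 further: slope of raw intensity against log time taken from 70 to 1610 s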). Particulars: recombinant KvBeta, 4-cyanobenzaldehyde reduction, at 10 µM, stronger effect = higher value.
Test [5] shares this target. The test is described as follows: KvBeta positive modulators, primary screen, biochemical, NADPH fluorescence (AID 623;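 active means NADPH fluorescence slope more negative than the mean of all samples by about 3 SD, 99.7% confidence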;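 further: fluorescence intensity change per second fitted from 20 to 320 s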). The following applies: Recombinant KvBeta, NADPH fluorescence decrease slope, 10 min; at 10 µM; stronger effect = lower value.
Test [6] deals with Alpha-2C adrenergic receptor (Homo sapiens) (UniProt P18825). The test is described as follows: modulators of alpha2C/GIRK thallium flux, primary screen, cell-based, HEK293 alpha2C/GIRK1/2 (AID 624;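 active means fluorescence slope after compound addition differing from the mean of all screened samples at 99.7% confidence, in either direction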;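 further: slope of fluorescence ratio to pre-addition baseline per second over 15 to 24 s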). The following applies: thallium flux BTC fluorescence, at 10 µM, actives lie on both sides.
Test [7] is described as follows: inhibitors of larval lipid processing in zebrafish, primary screen, whole organism, PED6 fluorescence, gall bladder and intestine (AID 686;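 active means a full or partial loss of lipid-probe fluorescence in the fish gall bladder, intestine or both, judged by eye; inactive means no fluorescence loss, or compound toxic to the fish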;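 further: larvae 5 to 7 days old with five fish per well; signal comes from phospholipase A2 cleavage of quenched PED6 carried via bile; overnight exposure to compound and PED6 before scoring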). The following applies: Zebrafish larvae PED6 lipid processing, fluorescence scoring; screened at 20 µM (by protocol).
Test [8] can be described thus: inhibitors of Chlamydomonas gravitaxis, primary screen, whole organism, Chlamydomonas reinhardtii, WT vs cilia-less mutant, absorbance, 96-well (AID 463189).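 Further: 0% = wild type cc124 cells in DMSO and 100% = ciliumless bld1 mutant cells.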 The following applies: OD600 absorbance, 2 days, at 10 µM, stronger effect = higher value.
A short description of test [9]: inhibitors of Sendai virus-induced IRF3 signaling, primary screen, TLR/RLR signaling modifier project, cell-based, Sendai virus stimulus, luciferase, 10K MLSCN set (AID 602276;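 active means inhibition at or above 50% at 10 µM; inactive means inhibition below 50%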;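 further: firefly luciferase from ISG56 promoter only with Renilla not read in this screen; 0% = Sendai virus plus DMSO and 100% = medium plus DMSO without virus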). Particulars: HEK293 RL24 IRF3 luciferase reporter, at 10 µM, stronger effect = higher value.
The nature of test [10]: inhibitors of poly I:C-induced TLR3 signaling, primary screen, cell-based, poly I:C stimulus, luciferase, 10K MLSCN set (AID 602277;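 active means inhibition of the reporter signal at or above 50%; inactive means inhibition below 50%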). Particulars: HEK293-TLR3 RL24 IRF3 luciferase reporter, at 10 µM, stronger effect = higher value.
For test [11], the target named is Muscarinic acetylcholine receptor M4 (Homo sapiens) (UniProt P08173). Briefly: compounds altering M4/GIRK thallium flux, either direction, primary screen, M4 allosteric agonist project, cell-based, HEK293 M4/GIRK, BTC-AM (AID 625;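 active means fluorescence slope after compound addition differing from the mean of all tested samples at 99.7% confidence, mostly higher but some lower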;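 further: thallium influx through GIRK channels coupled to M4 in HEK293 cells with BTC-AM dye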). Particulars: at 10 µM, actives lie on both sides.
The mark [12] stands for this setting: measured here: cell density z-score.
Setting [13] is: measured here: nuclear c-Myc green intensity z-score.
[14] abbreviates: measured here: nuclear pErk red intensity z-score, stronger effect = higher value.

The structures appear in SMILES notation. Several values for one entry are separate records, joined by “and”; a condition that tells them apart may be missing. Identical values can stand only once. Activity calls are given as the source filed them.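 How the source made its calls, unless noted: active means inhibition at or above 50% relative to wild type and mutant plate controls; inactive means inhibition below 50%.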

We go through 9 molecules from PubChem BioAssay.

Chain of Voltage-gated potassium channel subunit beta-2 (Rattus norvegicus) (P62483 whole entry, looked up): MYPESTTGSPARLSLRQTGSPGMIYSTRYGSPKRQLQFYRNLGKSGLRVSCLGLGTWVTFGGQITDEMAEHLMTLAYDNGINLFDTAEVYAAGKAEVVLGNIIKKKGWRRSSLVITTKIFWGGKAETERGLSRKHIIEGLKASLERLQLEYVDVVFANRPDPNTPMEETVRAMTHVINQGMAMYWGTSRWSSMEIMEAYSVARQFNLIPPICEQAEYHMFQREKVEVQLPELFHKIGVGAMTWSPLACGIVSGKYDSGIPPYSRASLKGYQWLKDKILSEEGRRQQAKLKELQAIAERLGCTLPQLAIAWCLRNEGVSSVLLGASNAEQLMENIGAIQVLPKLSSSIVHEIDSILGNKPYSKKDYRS
Chain of Dual specificity protein phosphatase 6 (Homo sapiens) (Q16828 whole entry, looked up): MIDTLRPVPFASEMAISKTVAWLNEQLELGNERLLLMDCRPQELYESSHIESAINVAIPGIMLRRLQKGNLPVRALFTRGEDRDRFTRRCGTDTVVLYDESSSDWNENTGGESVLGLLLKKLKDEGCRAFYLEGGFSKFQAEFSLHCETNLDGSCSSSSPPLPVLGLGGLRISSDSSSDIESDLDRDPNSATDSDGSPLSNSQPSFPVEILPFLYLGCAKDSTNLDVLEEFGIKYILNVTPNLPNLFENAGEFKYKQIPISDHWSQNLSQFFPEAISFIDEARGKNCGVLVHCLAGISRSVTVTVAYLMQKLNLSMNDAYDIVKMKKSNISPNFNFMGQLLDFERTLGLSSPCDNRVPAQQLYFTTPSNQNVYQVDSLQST
Chain of Muscarinic acetylcholine receptor M4 (Homo sapiens) (P08173 whole entry, looked up): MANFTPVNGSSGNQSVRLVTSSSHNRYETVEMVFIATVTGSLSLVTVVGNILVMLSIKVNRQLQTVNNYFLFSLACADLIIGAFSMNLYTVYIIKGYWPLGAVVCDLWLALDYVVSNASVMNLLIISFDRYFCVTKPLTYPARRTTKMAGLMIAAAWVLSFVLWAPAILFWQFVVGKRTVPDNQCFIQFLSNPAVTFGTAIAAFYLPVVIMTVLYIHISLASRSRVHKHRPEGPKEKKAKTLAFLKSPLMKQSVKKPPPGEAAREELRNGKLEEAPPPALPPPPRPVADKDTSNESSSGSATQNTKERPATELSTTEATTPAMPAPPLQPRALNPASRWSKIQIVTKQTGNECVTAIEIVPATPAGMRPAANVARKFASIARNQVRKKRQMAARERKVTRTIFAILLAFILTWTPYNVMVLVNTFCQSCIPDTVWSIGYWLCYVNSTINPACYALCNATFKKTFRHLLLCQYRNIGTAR
Chain of Alpha-2C adrenergic receptor (Homo sapiens) (P18825 whole entry, looked up): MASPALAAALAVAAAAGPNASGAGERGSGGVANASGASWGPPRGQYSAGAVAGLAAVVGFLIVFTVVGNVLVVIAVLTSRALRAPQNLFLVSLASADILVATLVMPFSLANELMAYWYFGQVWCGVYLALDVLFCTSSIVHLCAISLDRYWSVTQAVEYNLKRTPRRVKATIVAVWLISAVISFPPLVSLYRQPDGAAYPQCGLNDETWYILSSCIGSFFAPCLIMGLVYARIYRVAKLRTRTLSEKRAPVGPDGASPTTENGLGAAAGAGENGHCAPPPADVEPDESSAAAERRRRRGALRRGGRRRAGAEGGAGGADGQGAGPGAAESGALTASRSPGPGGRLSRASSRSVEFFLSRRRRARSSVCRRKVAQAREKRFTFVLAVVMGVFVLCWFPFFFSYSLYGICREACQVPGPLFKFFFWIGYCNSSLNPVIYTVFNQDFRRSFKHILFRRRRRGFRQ

Regarding `O=C(NCC1CCCCN1)c1cc(OCC(F)(F)F)ccc1OCC(F)(F)F` (stereo unspecified), the inhibition in [1] is -29.3% (inactive); in test [3] it was 15.3% (inactive); in test [8], -10.1% (inactive) and -10.2% (inactive); in [9] it was -8.5% (inactive); in [10] it was 50.6% (active). Further, the nuclei count in test [1] is 107%. For the same molecule, the z-score came out at 0.584 in test [2] (setting [12]), 0.032 in [2] (setting [13]) and 0.103 in test [2] (setting [14]). Also, the fluorescence slope in test [4] was -0.495 (inactive). In addition, the NADPH fluorescence slope in test [5] is -5.3e-05 (inactive). Besides, in [6], the slope is 0.00342 (inactive). Moreover, in test [7], the outcome was inactive.

On to `Cc1cc(C)n(C(=O)CNC(=O)c2ccc3c(c2)OCCO3)n1`, for which the inhibition in [1] is -96.3% (inactive); in test [3], 18.9% (inactive); in test [8], 12.4% (inactive). Besides, in test [1], the nuclei count was 162%. The figures for the z-score in test [2] (setting [12]), in test [2] (setting [13]) and in test [2] (setting [14]) were 1.78, -0.668 and -1.28, respectively. The fluorescence slope in test [4] was -0.374 (inactive); in [11] it was 0.00504 (inactive). In addition, in test [5], the NADPH fluorescence slope is -5.5e-05 (inactive). Moreover, in test [7], the molecule was classed as inactive.

For the molecule `O=C(Oc1ccccc1)c1c(Cl)cccc1P(=O)(O)O`, the inhibition in test [1] was -22.4% (inactive); in test [3], -0.159% (inactive); in test [8], -7.77% (inactive). Besides, in test [1], the nuclei count came to 146%. Further, the z-score in [2] (setting [12]) was -1.16; in test [2] (setting [13]) it was 0.0504; in test [2] (setting [14]) it was -1.03. The fluorescence slope in test [4] was -0.396 (inactive); in test [11], 0.00459 (inactive). In test [5], the NADPH fluorescence slope is -2.5e-05 (inactive). In addition, the call in test [7] was inactive.

With `COc1ccc(C(=O)C2CCCCC2=O)cc1` (stereo unspecified), the inhibition in test [1] is 43.3% (inactive); in test [3], -2.07% (inactive); in [8], 20% (inactive). The nuclei count in test [1] worked out at 127%. For the same molecule, the z-score in test [2] (setting [12]) is -0.682; in test [2] (setting [13]), -0.8; in [2] (setting [14]), 1.6. Also, the fluorescence slope is -0.407 (inactive) in test [4] and 0.00364 (inactive) in [11]. Also, the NADPH fluorescence slope in test [5] was -7e-05 (inactive). For the same molecule, the molecule was classed as inactive in test [7].

With `COc1cc(C(=O)NCC(=O)n2nc(C)cc2C)cc(OC)c1OC`, the inhibition in test [1] was 19% (inactive); in [3], 20.8% (inactive); in test [8], -4.24% (inactive). In test [1], this molecule gave a nuclei count of 141%. In addition, the z-score was 1.48 in [2] (setting [12]), 0.2 in test [2] (setting [13]) and -2.19 in test [2] (setting [14]). Moreover, the fluorescence slope in test [4] was -0.389 (inactive); in [11] it was 0.00583 (inactive). The NADPH fluorescence slope in test [5] is 7.5e-06 (inactive). Also, in [7], the outcome was “inactive; toxic”.

In the case of `O=C(CCN1CCc2ccccc21)c1ccc2c(c1)OCCO2`, the inhibition is -46.2% (inactive) in test [1], -0.159% (inactive) in test [3] and 3.69% (inactive) in [8]. Moreover, the nuclei count in [1] is 144%. Besides, the z-score was -0.121 in [2] (setting [12]), -0.0206 in test [2] (setting [13]) and -0.911 in test [2] (setting [14]). The fluorescence slope in test [4] was -0.436 (inactive); in [11] it was 0.00393 (inactive). The NADPH fluorescence slope in test [5] is -2.2e-05 (inactive). Further, the outcome in [7] was inactive.

`CC(C)(C#N)C(C)(C)c1nn[nH]n1`: the values for the inhibition in test [1], in test [3] and in [8] were -15.5% (inactive), 13.2% (inactive) and 20% (inactive), respectively. Besides, the nuclei count in [1] amounted to 72.6%. Moreover, the values for the z-score in [2] (setting [12]), in test [2] (setting [13]) and in [2] (setting [14]) were 1.29, -0.296 and -0.013, respectively. Further, the fluorescence slope in [4] is -0.468 (inactive); in [11], 0.00499 (inactive). In test [5], the NADPH fluorescence slope is -2.9e-05 (inactive). Also, the outcome in [7] was inactive.

For the molecule `CC(C)CCOc1ccc(Cl)cc1CN1CCOCC1`, the inhibition in [1] was -12.9% (inactive); in test [3], -3.98% (inactive); in test [8], 106% (active). In test [1], this molecule had a nuclei count of 146%. The figures for the z-score in [2] (setting [12]), in [2] (setting [13]) and in test [2] (setting [14]) were -1.08, -0.136 and -0.739, respectively. For the same molecule, the fluorescence slope in test [4] is -0.378 (inactive); in test [11] it was 0.00465 (inactive). Besides, the NADPH fluorescence slope in test [5] was -7.1e-06 (inactive). Further, in [7], the outcome was “inactive; toxic”.

With `CC1(C)CC(=O)C(C2=NC(C)(C)Cc3ccccc32)=C(O)C1`, the inhibition was -46.3% (inactive) in test [1], 15.1% (inactive) in [3] and -9.43% (inactive) in test [8]. Also, the nuclei count in test [1] came out at 99.8%. For the same molecule, the z-score in test [2] (setting [12]) is -0.0371; in test [2] (setting [13]), 0.246; in test [2] (setting [14]), -0.668. Besides, the fluorescence slope in test [4] is -0.435 (inactive); in [11] it was 0.00539 (inactive). The NADPH fluorescence slope in test [5] is 3.9e-06 (inactive). In addition, the molecule was classed as inactive in [7].
